We go through three compounds from PubChem BioAssay.

Several values for one entry are separate records, joined by “and”; a condition that tells them apart may be missing. Equal entries are not always repeated. Activity calls are given as the source filed them.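 Rule for the calls, unless noted: active = thallium flux through the channel raised or lowered by more than 3 SD from vehicle-only wells, actives on both sides; inactive = the rest.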

Assay [1] in a line: Wnt pathway potentiators raising nuclear beta-catenin – imaging, WNT3A-conditioned medium, mouse C2C12, NPC library, primary screen (AID 1117326; in the data active = nuclear beta-catenin stimulation mostly above about 4.2%, no sharp cut-off; inactive = mostly below about 10%). The following applies: stronger effect = higher value.
Assay [2] is described as follows: stimulators of insulin release from INS-1E, primary screen, cell-based, 5 mM glucose, NPC library (AID 1117329;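 active = compound raises insulin release from rat beta cells at 5 mM glucose, no numeric limit stated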). The following applies: rat INS-1E insulin secretion, at 10 µM, stronger effect = higher value.
Assay [3] in a line: growth inhibition of GSK3B-pretreated HCT116 cells – cell-based, CellTiter-Glo, 0.2 to 20 µM (AID 1117336;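 active = compounds lowering colon cancer cell viability after pretreatment blocking the GSK3B kinase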). Particulars: HCT116 viability after GSK3B inhibitor, at 20 µM, stronger effect = higher value. For orientation: Cellular ATP, detected with luciferase, serves as a proxy for viable cell number.
The nature of assay [4]: inhibition of endothelial tube formation, primary screen, imaging, VEGF stimulated, CD31 staining, tube area, NPC library (AID 1117340;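 active = compound that reduces growth-factor-driven endothelial tube area in a mixed cell culture, no cutoff stated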). Particulars: VEGF-stimulated ADSC/ECFC co-culture, at 10 µM, stronger effect = higher value.
The nature of assay [5]: GLP1 release stimulators, primary, NCI-H716, NPC library (AID 1117341;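 active = compound raises GLP1 secretion from the human gut endocrine cells, with no numeric limit stated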). The following applies: NCI-H716 cells, at 10 µM, stronger effect = higher value.
A short description of assay [6]: HCT116 colon cancer cell growth inhibition, primary screen, CellTiter-Glo luminescence, NPC library (AID 1117342;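 active = compounds that lower survival of HCT116 colon cancer cells in the luminescence readout, no numeric limit stated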). Particulars: at 20 µM (top of the series).
Assay [7] is described as follows: reduced SW480 viability measured with CellTiter-Glo, NPC library, primary (AID 1117343;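 active = compounds that lower viability of the colon cancer cells in the luminescence readout, with no numeric limit stated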). Particulars: CellTiter-Glo luminescence; at 20 µM (top of the series).
Assay [8] is described as follows: NPC library primary testing for decreased DLD-1 cell viability via CellTiter-Glo (AID 1117346;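 active = compounds that lower survival of DLD-1 colon cancer cells in the luminescence readout, no cutoff given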). The following applies: DLD-1 viability, CellTiter-Glo luminescence; at 20 µM (top of the series).
Assay [9] has as its target 6-phosphogluconate dehydrogenase, decarboxylating (Homo sapiens) (UniProt P52209). The assay can be described thus: inhibition of human phosphogluconate dehydrogenase – biochemical, recombinant enzyme, NADPH absorbance, primary screen (AID 1159550;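 active = at least 20% inhibition of 6-phosphogluconate dehydrogenase activity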). The following applies: recombinant 6PGD, NADPH absorbance 341 nm; at 10 µM; stronger effect = higher value.
Assay [10] in a line: EMT-state selective cytotoxicity in co-culture – imaging, PC-3E GFP, TEM4-18 mCherry, primary screen (AID 1345086;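 active = compounds killing one labelled cell type while sparing the other, by normalised counts and ratio limits, not self-fluorescent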;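 for all read-outs here: cells exposed to compound for 72 h before imaging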;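 for red/green cell ratio (normalised): normalised mesenchymal count divided by normalised epithelial count so high means epithelial killing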). Particulars: PC-3E GFP / TEM4-18 mCherry co-culture, imaging cell counts, at 1 µM; for red/green cell ratio (normalised): actives lie on both sides, counts scaled to control wells, 1 = unselective.
The nature of assay [11]: viability loss with induced miR-34 in A549 – imaging, A549 dox-inducible miR-34, nuclei and caspase counts, primary screen (AID 1347080;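 active = compounds whose cell count with miR-34 switched on is under 0.7 times the count with it off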). Particulars: A549 miR-34 inducible, Hoechst nuclei count, 48 h.
Assay [12] can be described thus: MELAS cybrid and Rieske KO viability enhancers – cell-based, MELAS cybrids, Rieske KO mouse fibroblasts, CellTiter-Glo, primary screen (AID 1508586;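 active = mean z-score across replicates of 1.96 or higher in either the MELAS or the Rieske mutant cell line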;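 note: z relative to plate mean and SD of compound and empty wells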). The following applies: low glucose.
Assay [13] deals with NAD(+) hydrolase SARM1 (Homo sapiens) (UniProt Q6SZW1). The assay can be described thus: blocking NAD cleavage by SARM1 SAM-TIR – cell lysate, NAD-Glo luminescence (AID 1508614;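 active = compound whose remaining NAD level is above about 45 nM, limit read from the data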;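 note: higher remaining NAD means stronger inhibition of SARM1 NADase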). Particulars: SAM-TIR HEK293T lysate NADase, at 1 µM, stronger effect = higher value.
Assay [14] deals with F380Y. As to the kind of experiment: BK channel mutant inhibitors and activators – cell-based, U2OS BacMam, thallium flux, beta subunits, selectivity assay, profiling panel (AID 1259406).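 Note: initial slope of Thallos dye fluorescence rise after thallium is added; log ratio against the mean of 0.3% DMSO vehicle wells on the same plate.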 Particulars: U2OS BacMam BK variants, at 30 µM.
The test system of assay [15] is F380Y/beta1. The assay is described as above. The following applies: U2OS BacMam BK variants, at 30 µM.
Assay [16] has as its system F380Y/beta2Delta. The assay is described as above. The following applies: U2OS BacMam BK variants, at 30 µM.
The test system of assay [17] is F380Y/beta4. The assay is described as above. The following applies: U2OS BacMam BK variants, at 30 µM.
Assay [18] deals with Calcium-activated potassium channel subunit alpha-1 (Homo sapiens) + Leucine-rich repeat-containing protein 26 (Homo sapiens) (UniProt Q12791+Q2I0M4). Described as above. The following applies: U2OS BacMam BK variants, F380Y/Slo1WT/gamma1, at 30 µM.
The test system of assay [19] is R275C. The assay is described as above. Particulars: U2OS BacMam BK variants, at 30 µM.
Where [20] appears, read: measured here: epithelial PC-3E GFP cell survival.
Where [21] appears, read: measured here: mesenchymal TEM4-18 mCherry cell survival.
[22] abbreviates: MELAS cybrid survival, CellTiter-Glo 48 h, stronger effect = higher value.
Setting [23] is: Rieske KO mouse fibroblast survival, CellTiter-Glo 72 h.

Chain of 6-phosphogluconate dehydrogenase, decarboxylating (Homo sapiens) (P52209 whole entry, looked up): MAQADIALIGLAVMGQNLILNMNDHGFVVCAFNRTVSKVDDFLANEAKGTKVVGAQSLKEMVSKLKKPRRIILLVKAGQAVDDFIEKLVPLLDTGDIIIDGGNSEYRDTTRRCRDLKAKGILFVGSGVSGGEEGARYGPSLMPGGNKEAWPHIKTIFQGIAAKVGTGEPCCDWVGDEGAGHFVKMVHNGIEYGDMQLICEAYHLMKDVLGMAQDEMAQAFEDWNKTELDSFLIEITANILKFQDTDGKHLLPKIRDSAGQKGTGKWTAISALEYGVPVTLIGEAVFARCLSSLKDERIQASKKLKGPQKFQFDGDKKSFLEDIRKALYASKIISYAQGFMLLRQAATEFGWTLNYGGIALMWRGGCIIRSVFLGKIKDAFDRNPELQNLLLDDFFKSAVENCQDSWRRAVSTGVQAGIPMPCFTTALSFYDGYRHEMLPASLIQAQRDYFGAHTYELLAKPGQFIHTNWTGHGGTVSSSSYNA
Chain of Calcium-activated potassium channel subunit alpha-1 (Homo sapiens) + Leucine-rich repeat-containing protein 26 (Homo sapiens) (Q2I0M4 whole entry, looked up, one chain of several): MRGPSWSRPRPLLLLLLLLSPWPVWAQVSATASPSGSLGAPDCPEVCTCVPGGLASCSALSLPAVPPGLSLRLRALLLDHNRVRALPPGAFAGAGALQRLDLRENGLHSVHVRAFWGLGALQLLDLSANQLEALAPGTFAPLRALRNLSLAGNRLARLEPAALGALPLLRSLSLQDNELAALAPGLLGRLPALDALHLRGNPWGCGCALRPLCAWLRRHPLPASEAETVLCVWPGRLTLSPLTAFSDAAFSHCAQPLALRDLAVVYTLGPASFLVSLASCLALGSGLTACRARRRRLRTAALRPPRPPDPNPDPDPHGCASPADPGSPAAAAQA
Chain of NAD(+) hydrolase SARM1 (Homo sapiens) (Q6SZW1 whole entry, looked up): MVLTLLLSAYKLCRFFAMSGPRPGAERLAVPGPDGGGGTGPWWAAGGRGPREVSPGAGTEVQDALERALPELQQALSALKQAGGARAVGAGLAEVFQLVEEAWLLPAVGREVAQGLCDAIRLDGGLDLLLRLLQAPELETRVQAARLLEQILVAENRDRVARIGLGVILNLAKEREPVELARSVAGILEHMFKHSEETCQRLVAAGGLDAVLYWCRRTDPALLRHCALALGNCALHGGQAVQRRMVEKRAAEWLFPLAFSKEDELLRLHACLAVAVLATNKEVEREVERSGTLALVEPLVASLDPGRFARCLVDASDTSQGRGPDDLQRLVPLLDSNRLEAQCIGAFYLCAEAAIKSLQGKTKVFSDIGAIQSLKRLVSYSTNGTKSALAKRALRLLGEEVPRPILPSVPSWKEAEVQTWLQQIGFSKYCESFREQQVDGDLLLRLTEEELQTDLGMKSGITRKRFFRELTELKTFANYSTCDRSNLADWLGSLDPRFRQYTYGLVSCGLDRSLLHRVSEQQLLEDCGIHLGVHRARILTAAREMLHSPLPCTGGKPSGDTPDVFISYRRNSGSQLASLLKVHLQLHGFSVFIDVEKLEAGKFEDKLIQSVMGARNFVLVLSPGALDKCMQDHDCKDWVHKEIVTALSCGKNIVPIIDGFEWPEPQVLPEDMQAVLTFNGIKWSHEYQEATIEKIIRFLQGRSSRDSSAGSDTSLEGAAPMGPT

Consider `NS(=O)(=O)c1cc2c(cc1C(F)(F)F)NCNS2(=O)=O`, for which the nuclear beta-catenin stimulation in assay [1] (at 10 µM) was -1% (inactive); in [1] (stimulation, at 2 µM), 1%. For the same compound, in [2], the insulin secretion stimulation is -0.5% (inactive). Moreover, in [3], the viability decrease is -8.5% (inactive). Also, the tube area decrease in assay [4] was -8.6% (inactive). Besides, the GLP1 secretion stimulation in [5] was 0.4% (inactive). Further, the inhibition of viability in assay [6] is -2% (inactive). Further, the viability decrease (inhibition) in assay [7] was 10.4% (inactive); in assay [8], -13.4% (inactive). Also, the inhibition in [9] is -4.61% (inactive). Moreover, the red/green cell ratio (normalised) in assay [10] is 1.07 (inactive). For the same compound, the normalised cell number was 0.95 in assay [10] (setting [20]) and 1.02 in assay [10] (setting [21]). In addition, the fold change was 0.934 (inactive) and 0.925 (inactive) and 0.803 (inactive) in [11] (stronger effect = lower value, cell number ratio, induced over uninduced); 2.9 and 1.27 and 0.875 in assay [11] (measured here: relative caspase fold change +Dox/-Dox). Also, the cell count in [11] (measured here: total cells with miR-34 induction, stronger effect = lower value) was 10100 and 9100 and 10600; in assay [11] (measured here: total cells without miR-34 induction), 10900 and 9840 and 13200. In addition, the z-score in assay [12] (setting [22]) is 0.119 (inactive); in [12] (setting [23]), 0.185. Further, the remaining NAD in [13] was 10 nM (inactive). Besides, the log fold change Tl+ flux in assay [14] is -0.0227 (inactive); in assay [15], 0.0232 (inactive); in assay [16] it was 0.0255 (inactive); in assay [17], 0.0329 (inactive); in assay [18] it was -0.0239 (inactive); in assay [19], -0.0328 (inactive).
For `CSc1ccc2c(c1)N(CCC1CCCCN1C)c1ccccc1S2` (stereo not given), the nuclear beta-catenin stimulation was 22.9% (inactive) in [1] (at 10 µM) and 1.6% in [1] (stimulation, at 2 µM). In addition, the insulin secretion stimulation in assay [2] is 5.6% (inactive). Further, in assay [3], the viability decrease was 110% (active). Further, the tube area decrease in [4] is 103% (active). Besides, in assay [5], the GLP1 secretion stimulation is 12.4% (inactive). Besides, the inhibition of viability in [6] was 112% (active). The viability decrease (inhibition) in assay [7] is 133% (active); in assay [8], 101% (active). Besides, the inhibition in assay [9] was -1.24% (inactive). For the same compound, the red/green cell ratio (normalised) in assay [10] is 1.09 (inactive). For the same compound, the values for the normalised cell number in assay [10] (setting [20]) and in [10] (setting [21]) were 0.88 and 0.96, respectively. The z-score was -1.63 (inactive) and -1.09 in assay [12] (setting [22]); 0.0893 and 2.14 in assay [12] (setting [23]). Besides, the remaining NAD in assay [13] was 10 nM (inactive). Further, the log fold change Tl+ flux in [14] is 0.0395 (inactive); in assay [15], 0.338 (active); in [16], 0.193 (active); in assay [17] it was 0.259 (active); in [18], 0.0351 (inactive); in assay [19], -0.424 (active).
As to `c1ccc2c(c1)CCCC2C1=NCCN1` (stereo not given), the nuclear beta-catenin stimulation in assay [1] (at 10 µM) is 4.7% (inactive); in assay [1] (stimulation, at 2 µM), -0.1%. Also, the insulin secretion stimulation in assay [2] is -0.4% (inactive). In addition, in [3], the viability decrease is -30.2% (inactive). For the same compound, the tube area decrease in assay [4] is -9.5% (inactive). Besides, the GLP1 secretion stimulation in [5] is 0.9% (inactive). Moreover, the inhibition of viability in assay [6] is 0.6% (inactive). For the same compound, the figures for the viability decrease (inhibition) in [7] and in assay [8] were 11.2% (inactive) and -6.9% (inactive), respectively. The inhibition in assay [9] was 19.3% (inactive). Moreover, the red/green cell ratio (normalised) in [10] was 1.32 (inactive). For the same compound, the normalised cell number is 1.03 in [10] (setting [20]) and 1.36 in assay [10] (setting [21]). The z-score in [12] (setting [22]) is -0.281 (inactive) and -0.833 (inactive); in [12] (setting [23]), -0.176 and -0.558. The remaining NAD in [13] was 10 nM (inactive). Besides, the log fold change Tl+ flux in [14] is -0.0277 (inactive); in assay [15] it was 0.041 (inactive); in assay [16], -0.0151 (inactive); in assay [17], 0.00535 (inactive); in assay [18] it was 0.0123 (inactive); in [19] it was -0.00319 (inactive).

As usually defined, the inhibition is the drop in the measured response relative to a control, in per cent.
